Records with an inconclusive call do not appear. Some structures have more than one record in an assay (separate samples or runs), and their calls can disagree. Active and inactive are the calls of the source. The calls were made as follows: active = hit-call score of the fitted dose curve at least 0.9, where 1 is the maximum; inconclusive = response in the unintended direction; inactive = score below 0.9.
These molecules were tested against Bile acid receptor (Homo sapiens) (UniProt Q96RI1) (assay: ATG_FXR_TRANS: Attagene TRANS-FACTORIAL HepG2 Assay for Farnesoid X Receptor (FXR) (AID 2282979;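 also: hits raise reporter mRNA above DMSO so AC50 marks FXR activation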)). Details: HepG2 Attagene TRANS FXR-GAL4 reporter transcription.
Procedure, shortened: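 HepG2 cells were transiently transfected with GAL4-UAS reporters driven by chimeric NR-Gal4 proteins and dosed for 24 h. Reporter mRNA was quantified by RT-PCR, fluorescent labelling, HpaI digestion and capillary electrophoresis, with gain of signal scored versus DMSO.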

Chain of Bile acid receptor (Homo sapiens) (Q96RI1 whole entry, looked up, the tested form may be a part): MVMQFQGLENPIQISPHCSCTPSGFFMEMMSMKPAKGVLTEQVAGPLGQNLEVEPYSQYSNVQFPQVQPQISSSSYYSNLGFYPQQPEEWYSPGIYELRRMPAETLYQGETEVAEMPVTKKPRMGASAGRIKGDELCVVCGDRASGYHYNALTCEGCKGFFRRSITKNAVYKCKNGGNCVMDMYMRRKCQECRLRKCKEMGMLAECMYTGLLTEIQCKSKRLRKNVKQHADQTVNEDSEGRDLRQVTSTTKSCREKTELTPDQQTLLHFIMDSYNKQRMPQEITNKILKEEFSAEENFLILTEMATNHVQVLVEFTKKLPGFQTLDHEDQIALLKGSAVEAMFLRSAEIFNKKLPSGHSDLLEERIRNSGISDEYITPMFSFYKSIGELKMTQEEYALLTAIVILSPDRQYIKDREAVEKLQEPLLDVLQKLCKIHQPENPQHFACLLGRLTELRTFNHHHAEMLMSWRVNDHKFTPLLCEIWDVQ

SMILES | outcome | AC50
C[C@]12CC[C@@H]3c4ccc(O)cc4C[C@@H](CCCCCCCCCS(=O)CCCC(F)(F)C(F)(F)F)[C@H]3[C@@H]1CC[C@@H]2O (some centres undefined) | inactive | –
O=C(O)C1(C(=O)Nc2ccc(Cl)cc2Cl)CC1 | inactive | –
CCCCOC(=O)[C@@H](C)Oc1ccc(Oc2ccc(C(F)(F)F)cn2)cc1 | inactive | –
CC(C)CCCCCCc1ccc(O)cc1 | inactive | 19.2 µM (active)
CCOC(=O)NCCOc1ccc(Oc2ccccc2)cc1 | inactive | –
OB(O)O | inactive | –
O=C(c1ccc(O)cc1O)c1ccc(O)cc1O | inactive | –
CCCOC(=O)c1ccc(C(=O)OCCC)nc1 | inactive | –
O=C(c1ccccc1)C1CCCCC1 | inactive | –

What follows are molecules tested against Oxysterols receptor LXR-alpha (Homo sapiens) (UniProt Q13133) (assay: ATG_LXRa_TRANS: Attagene TRANS-FACTORIAL HepG2 Assay for human Liver X Receptor alpha (LXRa) (AID 2282980)). Details: HepG2 Attagene TRANS reporter, LXRa transactivation.
Procedure, shortened: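 HepG2 cells transiently transfected with GAL4-UAS reporter units for chimeric NR-Gal4 proteins, exposed to chemicals for 24 h. Reporter mRNA quantified by RT-PCR and capillary electrophoresis; gain of signal fitted relative to DMSO.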

Chain of Oxysterols receptor LXR-alpha (Homo sapiens) (Q13133 whole entry, looked up, the tested form may be a part): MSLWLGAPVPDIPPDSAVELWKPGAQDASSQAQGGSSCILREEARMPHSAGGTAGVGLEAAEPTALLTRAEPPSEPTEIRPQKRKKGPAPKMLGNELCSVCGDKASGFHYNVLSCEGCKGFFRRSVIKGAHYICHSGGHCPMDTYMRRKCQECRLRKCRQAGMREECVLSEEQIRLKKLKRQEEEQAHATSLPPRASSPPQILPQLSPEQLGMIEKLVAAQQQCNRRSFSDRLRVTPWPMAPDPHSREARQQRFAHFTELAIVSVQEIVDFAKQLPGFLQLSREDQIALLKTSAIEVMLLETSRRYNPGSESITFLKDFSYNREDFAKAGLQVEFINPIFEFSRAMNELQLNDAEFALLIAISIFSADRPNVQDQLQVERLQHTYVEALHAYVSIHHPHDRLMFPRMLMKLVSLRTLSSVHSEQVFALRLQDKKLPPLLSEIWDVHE

SMILES | outcome | AC50
C[C@]12CC[C@@H]3c4ccc(O)cc4C[C@@H](CCCCCCCCCS(=O)CCCC(F)(F)C(F)(F)F)[C@H]3[C@@H]1CC[C@@H]2O (some centres undefined) | inactive | –
COC(=O)c1cccc(C)c1S(=O)(=O)NC(=O)Nc1nc(OCC(F)(F)F)nc(N(C)C)n1 | inactive | –
CC1(C)C(C=C(Cl)Cl)C1C(=O)OCc1cccc(Oc2ccccc2)c1 (centres undefined) | inactive | –
CCC(C)OC(=O)N1CCCCC1CCO (centres undefined) | inactive | –
CCC(O)=C1C(=O)CC(C(=O)O)CC1=O (centres undefined) | inactive | –
O=C(O)C1(C(=O)Nc2ccc(Cl)cc2Cl)CC1 | inactive | –
c1ccc(Nc2ccccc2)cc1 | inactive | –
CC(C)(c1ccc(O)cc1)c1ccc(O)cc1 | inactive | –
CCCCOC(=O)[C@@H](C)Oc1ccc(Oc2ccc(C(F)(F)F)cn2)cc1 | inactive | –
COC(=O)c1ccc(CNS(C)(=O)=O)cc1S(=O)(=O)NC(=O)Nc1nc(OC)cc(OC)n1 | inactive | –
CC(C)CCCCCCc1ccc(O)cc1 | inactive | 11.1 µM (active)
CCOC(=O)NCCOc1ccc(Oc2ccccc2)cc1 | inactive | –
CCCN(CCC)c1c([N+](=O)[O-])cc(C(F)(F)F)c(N)c1[N+](=O)[O-] | inactive | –
N#CSCSc1nc2ccccc2s1 | inactive | –
CCCN(CCC)C(=O)SCC | inactive | –
S=C(S)NCCNC(=S)S.[Mn+2].[S-]C([S-])=NCCN=C([S-])[S-].[Zn+2] | inactive | –
OB(O)O | inactive | –
O=C(c1ccc(O)cc1O)c1ccc(O)cc1O | inactive | –
CC(=O)S[C@@H]1CC2=CC(=O)CC[C@]2(C)[C@H]2CC[C@@]3(C)[C@@H](CC[C@@]34CCC(=O)O4)[C@H]12 | inactive | –
C#C[C@]1(O)CC[C@H]2[C@@H]3CCC4=CC(=O)CC[C@@H]4[C@H]3CC[C@@]21CC | inactive | –
CCCCC(CC)CN1C(=O)C2C3C=CC(C3)C2C1=O (centres undefined) | inactive | –
CCCCOC(=O)C(C)Oc1ccc(Oc2ccc(C(F)(F)F)cn2)cc1 (centres undefined) | inactive | –
CCCOC(=O)c1ccc(C(=O)OCCC)nc1 | inactive | –
O=C(c1ccccc1)C1CCCCC1 | inactive | –
COc1c(Cl)ccc(Cl)c1C(=O)O | inactive | –

What follows are molecules tested against Oxysterols receptor LXR-beta (Homo sapiens) (UniProt P55055) (assay: ATG_LXRb_TRANS: Attagene TRANS-FACTORIAL HepG2 Assay for human Liver X Receptor beta (LXRb) (AID 2282981)). Details: HepG2 Attagene TRANS GAL4-LXRb reporter, mRNA.
Procedure, shortened: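 HepG2 cells transiently transfected with GAL4-UAS reporter units for chimeric NR-Gal4 proteins, dosed for 24 h. Reporter transcripts measured by RT-PCR and capillary electrophoresis; gain-of-signal fitting relative to DMSO.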

Chain of Oxysterols receptor LXR-beta (Homo sapiens) (P55055 whole entry, looked up, the tested form may be a part): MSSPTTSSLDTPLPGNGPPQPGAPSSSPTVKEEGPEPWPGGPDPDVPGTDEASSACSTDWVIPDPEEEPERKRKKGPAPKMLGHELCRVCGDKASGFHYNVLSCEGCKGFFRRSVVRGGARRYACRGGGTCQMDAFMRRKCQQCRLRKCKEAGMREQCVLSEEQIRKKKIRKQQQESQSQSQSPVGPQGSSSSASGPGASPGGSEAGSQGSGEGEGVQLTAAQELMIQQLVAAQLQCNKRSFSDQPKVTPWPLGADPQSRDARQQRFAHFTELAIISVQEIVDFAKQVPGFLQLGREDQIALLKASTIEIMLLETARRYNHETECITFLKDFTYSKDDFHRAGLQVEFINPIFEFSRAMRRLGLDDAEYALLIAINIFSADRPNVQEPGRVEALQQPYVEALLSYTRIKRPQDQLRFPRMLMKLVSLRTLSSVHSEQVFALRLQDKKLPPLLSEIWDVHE

SMILES | outcome | AC50
C[C@]12CC[C@@H]3c4ccc(O)cc4C[C@@H](CCCCCCCCCS(=O)CCCC(F)(F)C(F)(F)F)[C@H]3[C@@H]1CC[C@@H]2O (some centres undefined) | inactive | –
COC(=O)c1cccc(C)c1S(=O)(=O)NC(=O)Nc1nc(OCC(F)(F)F)nc(N(C)C)n1 | inactive | –
CC1(C)C(C=C(Cl)Cl)C1C(=O)OCc1cccc(Oc2ccccc2)c1 (centres undefined) | inactive | –
CCC(C)OC(=O)N1CCCCC1CCO (centres undefined) | inactive | –
CCC(O)=C1C(=O)CC(C(=O)O)CC1=O (centres undefined) | inactive | –
O=C(O)C1(C(=O)Nc2ccc(Cl)cc2Cl)CC1 | inactive | –
c1ccc(Nc2ccccc2)cc1 | inactive | –
CC(C)(c1ccc(O)cc1)c1ccc(O)cc1 | inactive | –
CCCCOC(=O)[C@@H](C)Oc1ccc(Oc2ccc(C(F)(F)F)cn2)cc1 | inactive | –
COC(=O)c1ccccc1S(=O)(=O)NC(=O)Nc1nc(OC(F)F)cc(OC(F)F)n1 | inactive | –
COC(=O)c1ccc(CNS(C)(=O)=O)cc1S(=O)(=O)NC(=O)Nc1nc(OC)cc(OC)n1 | inactive | –
CC(C)CCCCCCc1ccc(O)cc1 | inactive | 51.1 µM (active)
CCOC(=O)NCCOc1ccc(Oc2ccccc2)cc1 | inactive | –
CCCN(CCC)c1c([N+](=O)[O-])cc(C(F)(F)F)c(N)c1[N+](=O)[O-] | inactive | –
N#CSCSc1nc2ccccc2s1 | inactive | –
CCN(Cc1c(F)cccc1Cl)c1c([N+](=O)[O-])cc(C(F)(F)F)cc1[N+](=O)[O-] | inactive | –
CCCN(CCC)C(=O)SCC | inactive | –
S=C(S)NCCNC(=S)S.[Mn+2].[S-]C([S-])=NCCN=C([S-])[S-].[Zn+2] | inactive | –
OB(O)O | inactive | –
O=C(c1ccc(O)cc1O)c1ccc(O)cc1O | inactive | –
CC(=O)S[C@@H]1CC2=CC(=O)CC[C@]2(C)[C@H]2CC[C@@]3(C)[C@@H](CC[C@@]34CCC(=O)O4)[C@H]12 | inactive | –
C#C[C@]1(O)CC[C@H]2[C@@H]3CCC4=CC(=O)CC[C@@H]4[C@H]3CC[C@@]21CC | inactive | –
CCCCC(CC)CN1C(=O)C2C3C=CC(C3)C2C1=O (centres undefined) | inactive | –
CCCCOC(=O)C(C)Oc1ccc(Oc2ccc(C(F)(F)F)cn2)cc1 (centres undefined) | inactive | –
CCCOC(=O)c1ccc(C(=O)OCCC)nc1 | inactive | –
O=C(c1ccccc1)C1CCCCC1 | inactive | –
COc1c(Cl)ccc(Cl)c1C(=O)O | inactive | –
CCSC(=O)N(CC(C)C)CC(C)C | inactive | –
